Source: PubChem BioAssay (National Center for Advancing Translational Sciences (NCATS))
NTMT1 inh – inhibitors of human N-terminal methyltransferase NTMT1; Q9BV86; NTMT1 MTase-Glo SAH luminescence, purified enzyme; Potency, µM (top dose mostly 114 µM), for inactives: at the highest dose activity change, negative = inhibition, actives largely listed as inhibitors; 59,000 tested, 2.5% active;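 further: potency means the concentration at half of the fitted maximal effect; plate controls were DMSO vehicle for no effect and no enzyme for full effect; nearly all actives have a fitted effect of over 65% in size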
GALC G270D act – galactocerebrosidase G270D activity enhancement, cell-based. P54803. Potency, µM (series often up to 57.5 µM), most hits filed as activators. 45,000 tested, 0.1% active. 145M-Twi-hGALC-G270D cells (Twitcher mouse brain line with human GALC G270D), HMU-beta-Gal fluorescence, 48 h; further: potency means the concentration at half of the fitted maximal effect; 0% is about no effect; nearly all actives have a fitted effect of over 65% in size
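Brain-derived Twitcher mouse 145M-Twi cells stably expressing human GALC-G270D or wild-type GALC, treated live, then residual GALC activity read by fluorescence of HMU-b-Gal substrate (0.1 mM final) in citrate-phosphate buffer pH 5.2 with sodium taurocholate. Signal increase indicates enhancement.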
DRV1 agonist – activates human resolvin D1 receptor GPR32. O75388. CHO-K1 GPR32 beta-arrestin PathHunter luminescence, 90 min; zero percent set by DMSO-only wells. activation, % at 76.9 µM. 48,000 tested, 2.5% active. AID 1346428;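 active means activation of at least 60% and not above a set upper limit, about 1 call in 100 departs from these limits; inconclusive means activation of 40% to 60%, or above that upper limit; inactive means activation under 40%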; further: 0% is about no effect
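Engineered CHO-K1 line co-expressing GPR32-ProLink and EA-beta-arrestin. Compound treatment lasted 90 min at 37 °C. Luminescence was recorded after 1 h with substrate at ambient temperature, relative to DMSO basal wells.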
GALK inh – inhibits human galactokinase | 44,000 tested, under 10 active | Potency, µM (top dose mostly 57.5 µM), for the others: at the top dose activity, negative = inhibition, hits mostly inhibitors | P51570 | recombinant GALK, Kinase-Glo ATP luminescence, 1 h;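 further: plate controls were full GALK reaction for no effect and reaction lacking GALK for full effect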
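Luminescent ATP-depletion readout (Kinase-Glo Plus) after 1 h room-temperature incubation of human GALK (5 nM) with galactose 100 µM and ATP 35 µM, pH 8.0 HEPES/Mg2+ buffer; compounds tested in qHTS format.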
B2AR arrestin ag – beta-arrestin recruitment by human beta2-adrenergic receptor ligands | P07550 | HTLA Tango cells, beta-arrestin recruitment, luciferase luminescence, 18 h | Potency, µM (titrated, usually from 46.1 µM), usual class: activators | 44,000 tested, under 10 active | AID 1347077;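 further: potency means the concentration at half of the fitted maximal effect; 0% = DMSO and full agonism = EC100 isoproterenol or metaproterenol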
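First, Tango cells carrying beta2-AR and beta-arrestin fusions received compound up to 46 microM. After 18 hr at 37 degrees C, luciferase substrate was added for 15 minutes, then luminescence gave %Activity for curve fitting.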
CLK4 inh-1 – CLK4 kinase inhibition, SAR round 2. shares compounds with NTMT1 inh. recombinant Clk4, Kinase-Glo ATP luminescence, 4.5 h. Potency, µM (titrated, usually from 76.9 µM), for the others: at the highest dose activity, negative = inhibition, hits mostly inhibitors. 90 tested, 90% active. AID 493204
CLK4 inh-2 – blocks human CLK4 kinase in radiometric assay. Reaction Biology kinase assay, 10 uM ATP. shares compounds with NTMT1 inh. Potency, µM, usual class: inhibitors. AID 504421. 65 tested, 100% active; calls by dose curve
DYRK1A RBC – inhibitors of human DYRK1A kinase; AID 504424; 65 tested, 90% active; Reaction Biology kinase assay, 10 uM ATP; Potency, µM, actives largely listed as inhibitors; shares compounds with NTMT1 inh;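 active means compounds that showed inhibition of Dyrk1a and received a fitted potency; inactive means compounds that showed no inhibition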
CLK2 inh – inhibitors of human CLK2 kinase. shares compounds with NTMT1 inh. Reaction Biology kinase assay, 10 uM ATP. Potency, µM, most hits filed as inhibitors. 65 tested, 90% active. AID 504427;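 active means compound that inhibits Clk2 kinase in the dose series, with an IC50 potency reported; inactive means no inhibition seen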
CLK3 inh – blocks human CLK3 kinase activity. Potency, µM, usual class: inhibitors. 65 tested, 40% active. shares compounds with NTMT1 inh. AID 504428. recombinant CLK3 kinase assay, 10 uM ATP;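 active means compounds that inhibited Clk3 enough in the ten-dose series to give a half-maximal potency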
DYRK1B inh – inhibitors of human Dyrk1b kinase | shares compounds with NTMT1 inh | Recombinant Dyrk1b kinase assay, 10 uM ATP | Potency, µM, hits mostly inhibitors | 65 tested, 80% active | AID 504429;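 active means compounds whose dose response shows an inhibitor phenotype against the kinase Dyrk1b; inactive means compounds showing no inhibitor phenotype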
CLK1 RBC – inhibitors of human CLK1 kinase; shares compounds with NTMT1 inh; recombinant Clk1 kinase assay, 10 uM ATP; Potency, µM, hits mostly inhibitors; 65 tested, 90% active; AID 504430;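 active means compounds that block the splicing kinase Clk1 enough to give a fitted half-inhibition concentration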
Target sequence (P49759 whole entry, looked up): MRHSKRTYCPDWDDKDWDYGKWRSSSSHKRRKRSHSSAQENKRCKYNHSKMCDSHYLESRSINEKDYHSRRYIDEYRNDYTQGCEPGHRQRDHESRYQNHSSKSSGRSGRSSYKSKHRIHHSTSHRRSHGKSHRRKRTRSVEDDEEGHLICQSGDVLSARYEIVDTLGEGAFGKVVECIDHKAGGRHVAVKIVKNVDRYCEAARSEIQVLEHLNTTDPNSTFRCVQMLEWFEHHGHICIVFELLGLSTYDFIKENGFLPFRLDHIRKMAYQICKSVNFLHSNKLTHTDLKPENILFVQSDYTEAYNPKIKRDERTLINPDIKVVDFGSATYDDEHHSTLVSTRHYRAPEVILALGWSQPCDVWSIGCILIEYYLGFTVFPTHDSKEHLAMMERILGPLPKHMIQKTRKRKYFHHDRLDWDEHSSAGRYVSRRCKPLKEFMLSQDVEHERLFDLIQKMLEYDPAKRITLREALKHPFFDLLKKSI
HSD17B4 inh – inhibits human HSD17B4, off-target for HPGD inhibitors; shares compounds with NTMT1 inh; purified HSD17B4, estradiol/NAD+, NADH fluorescence; Potency, µM (top dose mostly 57.1 µM), for the others: at the highest dose activity change, negative = inhibition, most hits filed as inhibitors; 230 tested, 10% active; AID 743187
ALDH1A1 counter – counter-screen for HPGD inhibitors: human ALDH1A1 inhibition; shares compounds with NTMT1 inh; recombinant ALDH1A1, NADH fluorescence, propionaldehyde/NAD+; 230 tested, 93% active; Potency, µM (highest dose often 57.1 µM), for the others: at the highest dose activity change, negative = inhibition, usual class: inhibitors
NNMT counter – blocks human NNMT methyltransferase. shares compounds with NTMT1 inh. NNMT MTase-Glo luminescence, SAH detection. Potency, µM (top dose mostly 57.1 µM), for inactives: at the top dose activity, negative = inhibition, hits mostly inhibitors. 120 tested, 10% active
Target sequence (P40261 whole entry, looked up): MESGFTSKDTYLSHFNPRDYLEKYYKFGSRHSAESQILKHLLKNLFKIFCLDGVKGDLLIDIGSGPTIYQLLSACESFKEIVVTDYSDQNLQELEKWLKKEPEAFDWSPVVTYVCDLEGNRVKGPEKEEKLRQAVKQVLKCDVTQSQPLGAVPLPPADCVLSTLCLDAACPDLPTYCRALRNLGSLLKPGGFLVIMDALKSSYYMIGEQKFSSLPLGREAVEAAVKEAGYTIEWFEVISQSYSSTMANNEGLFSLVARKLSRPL
* marks the source's active call; other numbers are inactive results; ! = repeats disagree; [ ] = another dose, or the depositor's remark. Most compounds without a hit are left out; they make up all but 3.6% or so of the library. Unless noted, the call rests on the fitted dose curve; in most records, active means well fitted curve in the direction sought with a large enough effect; inconclusive means small, poorly fitted or top-dose-only effect, or another doubt; inactive means no such curve, though single readings can be large; an effect the other way counts as inactive or inconclusive.

How did COc1ccc(C2Nc3ccccc3C(=O)N2Cc2ccc(C(F)(F)F)o2)cc1COc1c(C)cccc1C (stereo not given) do in these assays?
NTMT1 inh: 12%

Results for COc1ccc(C2CC(=O)c3c([nH]c(C(=O)OC4CCCCCC4)c3C)C2)cc1OC (stereo not given) ?
NTMT1 inh: 89µM*; GALC G270D act: inactive; DRV1 agonist: 15; GALK inh: -10%; B2AR arrestin ag: inactive

How did O=C(Nc1ccccc1C(F)(F)F)C1CCN(c2nnc(-n3cccc3)s2)CC1 do in these assays?
NTMT1 inh: -9%; GALC G270D act: inactive; DRV1 agonist: -7; GALK inh: 1%; B2AR arrestin ag: inactive

Results for Cc1ccc(CNc2ncnc3ccc(-c4ccc(C(=O)O)o4)cc23)o1 ?
CLK4 inh-1: 0.073µM*; CLK4 inh-2: 0.1*; DYRK1A RBC: 17µM*; CLK2 inh: 1.4µM*; CLK3 inh: inactive; DYRK1B inh: 4.9µM*; CLK1 RBC: 1.6µM*

Results for COc1ccc(-c2nnc(SCC(=O)N(C)C3CCCCC3)o2)cc1OC ?
NTMT1 inh: -5%; GALC G270D act: inactive; DRV1 agonist: 5; GALK inh: -2%; B2AR arrestin ag: inactive

How did C[C@]1(C(=O)N(CCCC(=O)O)Cc2cccc(Cl)c2)CCN1C(=O)c1csc2ccccc12 do in these assays?
NTMT1 inh: 3%

Results for Cn1cc(-c2nc3cnc(N4CCNCC4)nc3n(Cc3ccc(F)cc3)c2=O)c2ccccc21 ?
CLK4 inh-1: inconclusive

What do the screens show for `COc1cc([C@@H](CC(=O)O)c2ccc(C)c(CN3C[C@@H](C)Oc4ccccc4S3(=O)=O)c2)cc2nnn(C)c12`?
NTMT1 inh: -7%[57.5 µM]

What do the screens show for `O=C(O)c1ccc(-c2ccc3ncnc(N4CCOCC4)c3c2)o1`?
NTMT1 inh: -1%; CLK4 inh-1: 0.65µM*; CLK4 inh-2: 3*; DYRK1A RBC: 45µM*; CLK2 inh: 33µM*; CLK3 inh: inactive; DYRK1B inh: 34µM*; CLK1 RBC: 46µM*

How did CCNC(=O)c1ccc(-c2ccc3ncnc(NCc4nccs4)c3c2)o1 do in these assays?
NTMT1 inh: inconclusive; CLK4 inh-1: 0.52µM*; CLK4 inh-2: 0.88*; DYRK1A RBC: 5.1µM*; CLK2 inh: 19µM*; CLK3 inh: inactive; DYRK1B inh: 5µM*; CLK1 RBC: 7µM*

How did COc1ccc(C(=O)Nc2ccc(N3CCN(c4ccccc4)CC3)c(C(=O)O)c2)cc1 do in these assays?
NTMT1 inh: 18%; GALC G270D act: inactive; DRV1 agonist: 4; GALK inh: -6%; B2AR arrestin ag: inactive

What do the screens show for `N#Cc1ccnc(N2C(=O)CC[C@H]2C(=O)N(c2cncc(F)c2)C(C(=O)NC2CC(F)(F)C2)c2ccccc2Cl)c1` (stereo not given in full)?
NTMT1 inh: 6%

Results for CCn1c(-c2nonc2N)nc2c(C#CCO)ncc(OCCCN)c21 ?
NTMT1 inh: -5%[57.5 µM]

Results for Cc1cn2c(n1)Cc1ccc(Cl)cc1C(c1ccc(N)cc1)=N2 ?
NTMT1 inh: -14%[57.5 µM]

Results for Cc1noc2ncnc(NCCc3ccccc3)c12 ?
NTMT1 inh: 11%; GALC G270D act: inactive; DRV1 agonist: inconclusive; GALK inh: -2%; B2AR arrestin ag: inactive

Results for Cc1cc(NS(=O)(=O)c2ccc(NC(=O)Cc3ccc(Cl)cc3)cc2)no1 ?
NTMT1 inh: 10%[57.5 µM]

What do the screens show for `COc1ccc(Nc2nc(-c3ccncc3)nc3ccccc23)cc1F`?
NTMT1 inh: -11%[57.5 µM]

Results for COc1ccc(C)cc1NC(=O)Cn1c(=O)oc2cc(S(=O)(=O)NCc3ccccc3)ccc21 ?
NTMT1 inh: 9%; GALC G270D act: inactive; DRV1 agonist: -1; GALK inh: 0%; B2AR arrestin ag: inactive

Results for COc1cc(O)c(C(CC(=O)N2CCN(c3ccc(F)cc3)CC2)c2ccc3c(c2)OCO3)c(OC)c1 (stereo not given) ?
NTMT1 inh: 13%

Results for CC(=O)N1CCN(c2ccc(NCc3ccccc3)cc2)CC1 ?
NTMT1 inh: -15%

Results for O=C(Cn1nnc(-c2ccccc2Cl)n1)Nc1ccc(Br)cc1 ?
NTMT1 inh: 0%; GALC G270D act: inactive; DRV1 agonist: 11; GALK inh: 0%; B2AR arrestin ag: inactive

Results for CC(O)c1ccc(-c2ccc3ncnc(N4CCOCC4)c3c2)o1 (stereo not given) ?
NTMT1 inh: inconclusive; CLK4 inh-1: 0.41µM*; CLK4 inh-2: 1.9*; DYRK1A RBC: 29µM*; CLK2 inh: 19µM*; CLK3 inh: inactive; DYRK1B inh: 45µM*; CLK1 RBC: 9µM*

Results for Cc1nc(CCNc2ncnc3ccc(-c4ccc5c(c4)OCO5)cc23)cs1 ?
NTMT1 inh: -21%; CLK4 inh-1: 0.065µM*

How did O=S(=O)(NCc1ccc(Cl)cc1)c1ccc2[nH]c3c(c2c1)CCCC3 do in these assays?
NTMT1 inh: inconclusive; GALC G270D act: inactive; DRV1 agonist: 77*; GALK inh: 0%; B2AR arrestin ag: inactive

Results for Cc1csc(CNc2ncnc3ccc(-c4ccc(C(=O)O)o4)cc23)n1 ?
NTMT1 inh: -2%[57.5 µM]; CLK4 inh-1: 0.37µM*; CLK4 inh-2: 1*; DYRK1A RBC: 46µM*; CLK2 inh: 9.5µM*; CLK3 inh: inactive; DYRK1B inh: 13µM*; CLK1 RBC: 16µM*
